This is an account of results in PubChem BioAssay (NCI).

Test systems include NCI-H23 lung; NCI-H226 lung; NCI-H322M lung; HOP-62 NSCLC; NCI-H460 lung; HOP-92 NSCLC; NCI-H522 lung; A549/ATCC NSCLC; 786-0 renal; COLO 205 colon; DU-145 prostate; K-562 leukemia; MALME-3M melanoma; MDA-MB-231 breast; RXF 393 renal; SF-268 CNS; SF-295 CNS; SF-539 CNS; UACC-257 melanoma; M14 melanoma.
Experiment in all cases: NCI-60 one-dose screen, 48 h (100 = growth as untreated, 0 = no growth, -100 = all killed)
Holding throughout (details): 10 µM unless noted

This is part of a sample that, as a whole, favours compounds with a hit. Of some 83,000 tested, about 20% had one in any assay.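 48-hour exposure, single concentration, 96-well plates; percent growth endpoint where 0 means no net growth. Active: below 10.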 Unmarked numbers belong to inactive results. Active and inactive are the calls of the source.

Turning to `COc1ccc(C2=NN(C=O)C(c3ccc(Oc4nc5c(c(=O)n(C)c(=O)n5C)n4C)c(OC)c3)C2)cc1` (stereo not given), the growth is 80.7% with NCI-H23 lung; 82.4% in the assay on NCI-H226 lung; 76.6% with NCI-H322M lung; 87% in the assay on HOP-62 NSCLC; 99% in the assay on NCI-H460 lung; 95.2% in the assay on HOP-92 NSCLC. Also, the growth in the assay on NCI-H522 lung is 92.9%; in the assay with A549/ATCC NSCLC, 56.6%; in the assay with 786-0 renal, 103%; with COLO 205 colon, 91.5%; in the assay with DU-145 prostate, 60.9%; in the assay with K-562 leukemia, 89.9%. Besides, the growth in the assay with MALME-3M melanoma was 102%; in the assay with MDA-MB-231 breast, 77.6%; in the assay with RXF 393 renal, 110%; with SF-268 CNS, 57.8%; with SF-295 CNS it was 75.5%; in the assay with SF-539 CNS, 110%. The growth in the assay with UACC-257 melanoma is -10.3% (active); with M14 melanoma it was 68.9%.

Take `CC(C)(C#N)c1cc(C(=O)Nc2cc(Nc3ncccc3-c3ncnc4nc[nH]c34)ccc2F)cc(C(F)(F)F)c1`: the growth was 24.3% in the assay on NCI-H23 lung; 41.8% in the assay on NCI-H226 lung; 67.2% in the assay on NCI-H322M lung; 45.7% with HOP-62 NSCLC; 35.9% in the assay on NCI-H460 lung; -5.84% (active) in the assay on HOP-92 NSCLC. Moreover, the growth with NCI-H522 lung is 62%; in the assay on A549/ATCC NSCLC it was 49.7%; in the assay on 786-0 renal, 64%; with COLO 205 colon, 11.9%; in the assay on DU-145 prostate it was 66%; in the assay with K-562 leukemia, 5.56% (active). Further, the growth with MALME-3M melanoma is 2.06% (active); in the assay on MDA-MB-231 breast it was 18.3%; in the assay with RXF 393 renal it was 91.7%; in the assay on SF-268 CNS, 66.2%; in the assay with SF-295 CNS, 74.5%; in the assay on SF-539 CNS, 32.1%. In addition, the growth in the assay on UACC-257 melanoma was 12%; with M14 melanoma it was 6.18% (active).

For the molecule `N#C/C(=N\Nc1ccccc1)C(=O)Nc1cc(-c2ccccc2)nn1-c1ccccc1`, the growth with NCI-H23 lung is 6.94% (active); in the assay on NCI-H226 lung, 25.6%; with NCI-H322M lung, 8.62% (active); in the assay on HOP-62 NSCLC, 52.8%; with NCI-H460 lung it was 6.6% (active); with HOP-92 NSCLC it was -18.6% (active). Moreover, the growth is 15.4% in the assay with NCI-H522 lung; 30.4% with A549/ATCC NSCLC; 50.5% in the assay on 786-0 renal; 48.4% with COLO 205 colon; 51.5% in the assay on DU-145 prostate; 25.9% with K-562 leukemia. In addition, the growth in the assay with MALME-3M melanoma is 4.67% (active); with MDA-MB-231 breast it was 26.1%; in the assay with RXF 393 renal it was 36.9%; in the assay on SF-268 CNS it was 22.9%; with SF-295 CNS, 11.4%; in the assay with SF-539 CNS it was 40.4%. In addition, the figures for the growth with UACC-257 melanoma and in the assay on M14 melanoma were 12.3% and 33.7%, respectively.

As to `Cc1nc2sc(C(=O)Nc3ccccc3)c(N)c2cc1C(O)c1ccccc1` (stereo not given), the growth in the assay on NCI-H23 lung is 33.5%; with NCI-H226 lung, 64%; with NCI-H322M lung it was 56.3%; with HOP-62 NSCLC, 39.6%; in the assay with NCI-H460 lung, 4.01% (active); in the assay on HOP-92 NSCLC it was 63.7%. The growth is 12.8% with NCI-H522 lung; 24.4% in the assay on A549/ATCC NSCLC; 40.8% in the assay on 786-0 renal; -8.82% (active) in the assay with COLO 205 colon; 18.1% in the assay on DU-145 prostate; 7.04% (active) in the assay on K-562 leukemia. Further, the growth was 60.8% in the assay on MALME-3M melanoma; 16.7% in the assay on MDA-MB-231 breast; 40% with RXF 393 renal; 47.9% with SF-268 CNS; 4.69% (active) in the assay on SF-295 CNS; -5.44% (active) in the assay on SF-539 CNS. Further, the growth is 72.5% with UACC-257 melanoma and 20.3% with M14 melanoma.

Turning to `CCCCCC(C)(O)C(C(=O)O)c1ccccc1` (stereo not given), the growth in the assay with NCI-H23 lung was 107%; in the assay on NCI-H226 lung, 104%; in the assay on NCI-H322M lung it was 104%; in the assay with HOP-62 NSCLC, 101%; in the assay with NCI-H460 lung, 109%; in the assay on HOP-92 NSCLC it was 94.1%. The growth in the assay on NCI-H522 lung was 95%; with A549/ATCC NSCLC it was 99.6%; in the assay with 786-0 renal it was 99.2%; in the assay on COLO 205 colon, 118%; in the assay with DU-145 prostate, 114%; with K-562 leukemia, 121%. For the same molecule, the growth in the assay with MALME-3M melanoma is 93.9%; with MDA-MB-231 breast it was 102%; with RXF 393 renal it was 110%; with SF-268 CNS it was 107%; in the assay with SF-295 CNS it was 103%; in the assay on SF-539 CNS, 95.4%. Also, the growth was 102% in the assay on UACC-257 melanoma and 96.7% with M14 melanoma.

Take `CCOC(=O)C#Cc1c(CC(=O)OCC)nnn1[C@H]1O[C@@H](CO)[C@@H]2OC(C)(C)O[C@@H]21`: the growth in the assay on NCI-H23 lung is 95.3%; with NCI-H226 lung it was 93.8%; in the assay on NCI-H322M lung it was 93.9%; in the assay with HOP-62 NSCLC, 101%; in the assay with NCI-H460 lung it was 104%; in the assay on HOP-92 NSCLC it was 75.1%. In addition, the growth in the assay on NCI-H522 lung is -57.6% (active); in the assay on A549/ATCC NSCLC, 75.9%; with 786-0 renal, 83.9%; with COLO 205 colon, -40.3% (active); with DU-145 prostate, 94.5%; in the assay with K-562 leukemia, 10.3%. The growth was 26.6% in the assay on MALME-3M melanoma; 105% in the assay with MDA-MB-231 breast; 3.65% (active) in the assay on RXF 393 renal; 105% in the assay on SF-268 CNS; 97.4% in the assay on SF-295 CNS; 75.3% in the assay on SF-539 CNS. Besides, the growth is 62.8% in the assay with UACC-257 melanoma and 58.3% in the assay with M14 melanoma.

On to `CCN(CC)c1ccc(/C=N/NC(=O)c2ccccc2Nc2ccnc(C(F)(F)F)c2)c(O)c1`, for which the growth in the assay with NCI-H23 lung was 40.4%; with NCI-H226 lung it was 8.93% (active); in the assay with NCI-H322M lung, 39.7%; with HOP-62 NSCLC it was 28%; with NCI-H460 lung, 4.43% (active); in the assay on HOP-92 NSCLC, 19.9%. The growth is 42.9% in the assay with NCI-H522 lung; 35.8% with A549/ATCC NSCLC; 16.6% with 786-0 renal; 25.7% with COLO 205 colon; 20.7% in the assay on DU-145 prostate; 62.9% in the assay on K-562 leukemia. Besides, the growth with MALME-3M melanoma is 45.3%; with MDA-MB-231 breast, 56.8%; in the assay with RXF 393 renal, 51.4%; in the assay on SF-268 CNS it was 14.5%; in the assay with SF-295 CNS, 24.1%; with SF-539 CNS, -11.1% (active). The growth in the assay with UACC-257 melanoma was 19.2%; with M14 melanoma it was -17.4% (active).

In the case of `CCN1CCN(C(=O)[C@]23CC[C@@H](C)[C@H](C)[C@@H]2C2=CC[C@@H]4[C@@]5(C)C/C(=C/c6ccncc6)C(=O)C(C)(C)[C@@H]5CC[C@@]4(C)[C@]2(C)CC3)CC1`, the growth in the assay on NCI-H23 lung was 20.8%; in the assay on NCI-H226 lung, 24.7%; with NCI-H322M lung, 53.2%; with HOP-62 NSCLC, 33.2%; in the assay with NCI-H460 lung it was -6.85% (active); with HOP-92 NSCLC, 45.2%. Moreover, the growth with NCI-H522 lung was 23.4%; in the assay with A549/ATCC NSCLC, 25.5%; with 786-0 renal, 19.6%; in the assay with COLO 205 colon, -15.6% (active); in the assay on DU-145 prostate it was 41.8%; in the assay on K-562 leukemia, 9.31% (active). The growth in the assay with MALME-3M melanoma is -9.75% (active); with MDA-MB-231 breast it was 2.96% (active); in the assay on RXF 393 renal it was -18.7% (active); with SF-268 CNS it was 49%; with SF-295 CNS, 28.5%; in the assay on SF-539 CNS, -80.2% (active). Also, the growth in the assay on UACC-257 melanoma was 25.6%; in the assay on M14 melanoma, 25.4%.
